# According to PubChem BioAssay:
# Values joined by “and” are separate entries in the source; they are usually repeats but may differ in a detail not shown here. Identical values can stand only once. Unmarked numbers belong to inactive results. The list shows a part of the results. Active and inactive are the calls of the source.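 The calls were made as follows, unless noted: active = membrane potential signal drops by more than 5 SD from the mean control signal, in both duplicate plates; inactive = the rest.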
# Key:
# [1] = nonspecific voltage dye response without TRPC6 – cell-based, parental HEK293, counter-screen for TRPC6 modulator project, confirmation (AID 488924;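 active = membrane potential signal moves up or down beyond 5 SD from buffer-only wells, on both duplicate plates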); conditions: parental HEK293, membrane potential dye fluorescence; at 10 µM
# [2] = membrane potential response modulators in host HEK293 cells – cell-based, second counter-screen, parental HEK293, membrane potential dye, counter-screen for TRPC6 modulator project, confirmation (AID 488926); conditions: parental HEK293, membrane potential dye fluorescence, at 10 µM, after compound, maximal acetylcholine stimulation; active compounds read high;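 as to inhibition: plate controls were acetylcholine ECmax control wells for no effect and buffer only wells for full effect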
# [3] = test system: Transient receptor potential cation channel subfamily C member 4 (mouse); experiment: off-target membrane potential effects via mouse TRPC4 – cell-based, HEK293 TRPC4/mu-opioid, membrane potential dye, selectivity assay for TRPC6 modulator project, confirmation (AID 488927;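 active = membrane potential signal moved up or down beyond 5 SD of buffer control wells, in both duplicate plates, actives on both sides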;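 as to percent change from control (negative = decrease, positive = increase): plate controls were assay buffer wells for no effect and DAMGO maximal-effect wells for full effect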); conditions: membrane potential fluorescence, at 10 µM
# [4] = test system: TRPC4 (transient receptor potential cation channel C4), mouse; experiment: DAMGO-evoked mouse TRPC4 response blockade – cell-based, second screen, HEK293 TRPC4/mu-opioid, membrane potential dye, selectivity assay for TRPC6 modulator project, confirmation (AID 488928;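 active = drop in membrane potential signal beyond 5 SD of the control wells in both duplicate plates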;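 also: TRPC4 counter screen for TRPC6 hits run under conditions tuned for TRPC6 not TRPC4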); conditions: membrane potential dye fluorescence, at 10 µM, stimulated with maximal-effect DAMGO; active compounds read high
# [5] = target: Short transient receptor potential channel 6 (Mus musculus) (UniProt Q61143); experiment: blockers of TRPC6 cation channel activity – HEK293 cells, membrane potential dye, duplicate, confirmation (AID 488960;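 active = fluorescence ratio falls more than 5 SD below the full-stimulation control mean, in both duplicate runs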;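 as to inhibition: integrated fluorescence ratio of peak minus minimum over baseline after agonist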); conditions: ACh-evoked depolarization, at 10 µM; active compounds read high
# Short transient receptor potential channel 6 (Mus musculus), sequence (Q61143 whole entry, looked up): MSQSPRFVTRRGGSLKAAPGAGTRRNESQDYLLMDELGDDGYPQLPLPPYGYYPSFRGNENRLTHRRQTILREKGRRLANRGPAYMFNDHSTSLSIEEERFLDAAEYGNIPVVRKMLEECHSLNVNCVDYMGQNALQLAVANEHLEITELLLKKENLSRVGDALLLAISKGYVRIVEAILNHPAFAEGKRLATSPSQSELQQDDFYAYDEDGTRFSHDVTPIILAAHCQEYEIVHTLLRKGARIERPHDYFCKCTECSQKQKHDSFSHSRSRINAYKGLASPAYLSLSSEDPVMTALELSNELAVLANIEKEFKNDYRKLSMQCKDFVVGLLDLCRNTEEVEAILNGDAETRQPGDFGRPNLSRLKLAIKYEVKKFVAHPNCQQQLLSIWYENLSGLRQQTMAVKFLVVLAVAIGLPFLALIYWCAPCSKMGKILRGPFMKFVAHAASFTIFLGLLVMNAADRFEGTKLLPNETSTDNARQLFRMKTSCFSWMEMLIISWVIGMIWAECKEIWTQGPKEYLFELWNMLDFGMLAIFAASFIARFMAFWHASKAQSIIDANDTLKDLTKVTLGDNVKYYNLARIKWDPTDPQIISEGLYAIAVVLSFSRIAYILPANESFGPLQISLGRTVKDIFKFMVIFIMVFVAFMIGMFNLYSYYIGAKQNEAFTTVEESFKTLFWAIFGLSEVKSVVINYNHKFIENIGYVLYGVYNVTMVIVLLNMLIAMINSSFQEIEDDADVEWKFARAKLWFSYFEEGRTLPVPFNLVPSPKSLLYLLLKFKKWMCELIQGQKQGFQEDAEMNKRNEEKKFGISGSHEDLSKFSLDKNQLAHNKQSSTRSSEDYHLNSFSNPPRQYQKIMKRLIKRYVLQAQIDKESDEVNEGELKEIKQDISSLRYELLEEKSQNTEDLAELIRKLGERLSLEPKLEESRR
# [6] = target: Short transient receptor potential channel 6 (Mus musculus) (UniProt Q61143); experiment: mouse TRPC6 channel activators, confirmation, HEK293 cells, membrane potential dye, duplicate (AID 488961;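 active = ratio signal rise beyond 5 SD above unstimulated control wells' mean, seen in both duplicate runs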;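 as to activation: plate controls were buffer EC0 wells for no effect and acetylcholine ECmax response for full effect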); conditions: HEK293-TRPC6 membrane potential dye fluorescence, FDSS, at 10 µM; active compounds read high
# [7] = target: Potassium voltage-gated channel subfamily KQT member 1 (Homo sapiens) (UniProt P51787); experiment: blockers of human KCNQ1 channel – cell-based, Tl flux, duplicate, confirmation (AID 588353;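 active = primary screen active, with duplicate mean exceeding buffer control mean plus 3 SD of buffer wells, cut at about 28% in these data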;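 also: 0% = buffer control ratio and 100% = XE991 inhibitor control ratio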); conditions: KCNQ1 cell line, FluxOR thallium flux fluorescence, at 10 µM, active compounds read high
# Potassium voltage-gated channel subfamily KQT member 1 (Homo sapiens), sequence (P51787 whole entry, looked up): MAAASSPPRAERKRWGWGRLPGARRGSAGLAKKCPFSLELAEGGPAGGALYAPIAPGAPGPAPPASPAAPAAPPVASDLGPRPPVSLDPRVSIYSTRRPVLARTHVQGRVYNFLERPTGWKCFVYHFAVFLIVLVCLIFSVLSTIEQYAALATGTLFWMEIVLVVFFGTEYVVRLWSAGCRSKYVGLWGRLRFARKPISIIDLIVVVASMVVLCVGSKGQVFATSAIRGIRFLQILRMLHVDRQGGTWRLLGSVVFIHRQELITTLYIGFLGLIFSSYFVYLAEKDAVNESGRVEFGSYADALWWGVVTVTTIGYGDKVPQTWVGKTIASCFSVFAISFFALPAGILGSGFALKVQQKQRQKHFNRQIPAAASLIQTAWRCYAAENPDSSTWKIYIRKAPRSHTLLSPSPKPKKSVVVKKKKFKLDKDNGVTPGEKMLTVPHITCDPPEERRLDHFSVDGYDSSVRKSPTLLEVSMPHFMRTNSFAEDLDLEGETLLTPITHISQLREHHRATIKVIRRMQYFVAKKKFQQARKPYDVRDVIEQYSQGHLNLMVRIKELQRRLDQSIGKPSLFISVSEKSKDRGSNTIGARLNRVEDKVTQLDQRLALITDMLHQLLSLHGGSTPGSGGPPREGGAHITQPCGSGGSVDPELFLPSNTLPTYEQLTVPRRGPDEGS
# [8] = nonspecific activity in CHO-K1 cells without KCNQ1 – parental CHO cells, Tl flux, counter-screen for KCNQ1 inhibitor project (AID 588366;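 active = mean of duplicate thallium-flux fluorescence ratios in parental host cells more than 5 SD below the buffer control mean, cut at about 0.38 in these data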;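 also: ratio is peak minus minimum fluorescence divided by baseline fluorescence; actives read low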); conditions: parental CHO-K1, FluxOR thallium flux fluorescence ratio; at 10 µM; active compounds read low; zero means no signal rise above baseline
# [9] = target: Potassium voltage-gated channel subfamily KQT member 2 (Rattus norvegicus) (UniProt O88943); experiment: block of rat KCNQ2 potassium channel – cell-based, selectivity assay for KCNQ1 inhibitor project (AID 651746;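 active = mean percent inhibition of the KCNQ2 thallium signal more than 5 SD above the buffer-only control wells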;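 also: 0% = buffer control wells and 100% = XE-991 inhibitor control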); conditions: KCNQ2 cells, FluxOR thallium flux fluorescence, at 10 µM; active compounds read high
# Potassium voltage-gated channel subfamily KQT member 2 (Rattus norvegicus), sequence (O88943 whole entry, looked up): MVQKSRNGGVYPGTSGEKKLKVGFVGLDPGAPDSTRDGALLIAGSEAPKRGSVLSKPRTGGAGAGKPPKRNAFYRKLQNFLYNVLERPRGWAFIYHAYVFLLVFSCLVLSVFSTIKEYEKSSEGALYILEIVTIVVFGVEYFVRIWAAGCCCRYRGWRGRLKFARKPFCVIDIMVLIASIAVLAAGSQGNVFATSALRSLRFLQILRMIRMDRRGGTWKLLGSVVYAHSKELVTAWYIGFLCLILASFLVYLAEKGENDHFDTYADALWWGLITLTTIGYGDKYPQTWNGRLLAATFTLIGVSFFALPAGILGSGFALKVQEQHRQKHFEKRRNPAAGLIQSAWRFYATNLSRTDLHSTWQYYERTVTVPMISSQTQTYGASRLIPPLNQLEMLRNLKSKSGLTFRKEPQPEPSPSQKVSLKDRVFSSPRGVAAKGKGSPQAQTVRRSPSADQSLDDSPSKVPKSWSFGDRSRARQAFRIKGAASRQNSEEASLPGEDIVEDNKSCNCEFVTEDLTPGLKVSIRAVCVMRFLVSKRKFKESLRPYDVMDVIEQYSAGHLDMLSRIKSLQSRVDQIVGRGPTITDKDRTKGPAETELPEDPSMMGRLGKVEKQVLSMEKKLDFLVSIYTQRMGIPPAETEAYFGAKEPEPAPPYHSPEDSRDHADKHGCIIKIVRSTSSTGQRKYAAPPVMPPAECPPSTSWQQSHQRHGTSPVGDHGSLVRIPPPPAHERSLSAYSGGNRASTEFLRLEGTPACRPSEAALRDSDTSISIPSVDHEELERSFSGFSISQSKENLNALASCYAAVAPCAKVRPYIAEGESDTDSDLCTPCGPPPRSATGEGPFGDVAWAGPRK
# [10] = target: Potassium voltage-gated channel subfamily E member 1 (Homo sapiens) + Potassium voltage-gated channel subfamily KQT member 1 (Homo sapiens) (UniProt P15382+P51787); experiment: block of human IKs channel complex – CHO-K1 cells, thallium flux, FluxOR, selectivity assay for KCNQ1 inhibitor project (AID 652147;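 active = mean percent inhibition of duplicate wells above the buffer-only control mean plus 3 SD of those controls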;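 also: 0% = buffer only wells and 100% = XE-991 inhibitor control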); conditions: KCNQ1/KCNE1 cells, FluxOR thallium flux fluorescence, at 10 µM; active compounds read high
# Potassium voltage-gated channel subfamily E member 1 (Homo sapiens) + Potassium voltage-gated channel subfamily KQT member 1 (Homo sapiens), sequence (P51787 whole entry, looked up): as the sequence (P51787 whole entry, looked up) above
# [11] = nonspecific flux increase, KCNQ1-free cells – parental CHO cells, counter-screen for KCNQ1 potentiator project (AID 493006;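 active = duplicate-averaged activation above buffer control mean plus 5 SD of those controls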;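 as to activation: fluorescence ratio of max minus min over baseline after K+ and Tl+ depolarization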); conditions: parental CHO-K1 cells, FluxOR thallium flux, at 10 µM; active compounds read high
# [12] = target: Potassium voltage-gated channel subfamily KQT member 1 (Homo sapiens) (UniProt P51787); experiment: enhancement of KCNQ1 channel thallium flux – FluxOR thallium flux, CHO cells, duplicates, confirmation (AID 493007;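 active = potentiation averaged over duplicate wells exceeding buffer-only control mean by more than 3 SD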;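 as to outcome: cells depolarized by a potassium plus thallium sulfate stimulus after compound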;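 as to potentiation: 0% = buffer-only wells and 100% = R-L3 activator control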); conditions: KCNQ1 cell line, FluxOR thallium flux fluorescence, at 10 µM; active compounds read high, % of reference activator effect, buffer zero
# [13] = target: Potassium voltage-gated channel subfamily KQT member 2 (Rattus norvegicus) (UniProt O88943); experiment: KCNQ2 thallium flux enhancement – KCNQ2-CHO-K1 cells, selectivity assay for KCNQ1 potentiator project (AID 493009;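 active = mean duplicate potentiation above the buffer control mean plus 5 SD of buffer wells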;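 also: assay conditions were tuned for KCNQ1 rather than KCNQ2 modulators; signal is max minus min fluorescence divided by baseline after thallium stimulus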); conditions: FluxOR thallium flux fluorescence, at 10 µM; active compounds read high, scaled: buffer 0, activator control 100
# [14] = target: Potassium voltage-gated channel subfamily KQT member 1 (Homo sapiens) (UniProt P51787); experiment: KCNQ1 activators by electrophysiology – IonWorks patch clamp, KCNQ1-CHO cells, orthogonal assay for KCNQ1 potentiator project, confirmation (AID 493184;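 active = current rise at least 3 SD above the untreated control mean in each of two repeat wells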); conditions: automated patch clamp current, at 10 µM; active compounds read high
compound,measurement,setting,value
Cc1ccccc1NC(=O)CNc1ccccc1N1CCCCC1,outcome,[1],inactive
same,outcome,[2],inactive
same,outcome,[3],inactive
same,inhibition,[4],52.5% (active)
same,outcome,[5],inactive
same,outcome,[6],inactive
CSCCC(NC(=O)c1ccc(=O)n(C)n1)c1nc2ccccc2[nH]1 (stereo unspecified),outcome,[1],inactive
same,outcome,[2],inactive
same,outcome,[3],inactive
same,outcome,[4],inactive
same,outcome,[5],inactive
same,outcome,[6],inactive
CCc1ccc(-c2cc(C(=O)NN3CCN(C)CC3)c3ccccc3n2)cc1,outcome,[1],inactive
same,outcome,[2],inactive
same,outcome,[3],inactive
same,inhibition,[4],41% (active)
same,outcome,[5],inactive
same,outcome,[6],inactive
C/C(=N\Nc1nc2ccccc2[nH]1)c1cccs1,membrane potential signal change,[1],-108% (active)
same,inhibition,[2],73.5% (active)
same,"percent change from control (negative = decrease, positive = increase)",[3],-24% (active)
same,inhibition,[4],85% (active)
same,inhibition,[5],76% (active)
same,outcome,[6],inactive
COc1cc(CNCCN(C)C)ccc1OCc1c(F)cccc1Cl,membrane potential signal change,[1],142% (active)
same,outcome,[2],inactive
same,"percent change from control (negative = decrease, positive = increase)",[3],15.5% (active)
same,inhibition,[4],49% (active)
same,outcome,[5],inactive
same,activation,[6],56% (active)
N=c1c2c3c(sc2nc2n1CCCCC2)CCCC3,membrane potential signal change,[1],-118% (active)
same,outcome,[2],inactive
same,"percent change from control (negative = decrease, positive = increase)",[3],-22.5% (active)
same,inhibition,[4],55.5% (active)
same,inhibition,[5],61% (active)
same,outcome,[6],inactive
CCOC(=O)C1=NN(c2ccc(Cl)cc2)/C(=C/C2=NCCc3cc(OC)c(OC)cc32)S1,outcome,[1],inactive
same,outcome,[2],inactive
same,"percent change from control (negative = decrease, positive = increase)",[3],-15.5% (active)
same,outcome,[4],inactive
same,outcome,[5],inactive
same,outcome,[6],inactive
COc1ccccc1C(CNC(=O)c1cccc(NS(=O)(=O)c2ccc(Br)cc2)c1)N(C)C (stereo unspecified),outcome,[1],inactive
same,outcome,[2],inactive
same,outcome,[3],inactive
same,inhibition,[4],32.5% (active)
same,inhibition,[5],44% (active)
same,outcome,[6],inactive
O=C1c2ccccc2C(=O)c2c1cccc2N1CCN(CCO)CC1,membrane potential signal change,[1],-367% (active)
same,inhibition,[2],64% (active)
same,"percent change from control (negative = decrease, positive = increase)",[3],-80.5% (active)
same,inhibition,[4],60% (active)
same,inhibition,[5],78.5% (active)
same,outcome,[6],inactive
CC(NC(=S)Nc1ccc(OC(F)F)cc1)c1ccc(F)cc1 (stereo unspecified),outcome,[1],inactive
same,outcome,[2],inactive
same,"percent change from control (negative = decrease, positive = increase)",[3],-14.5% (active)
same,outcome,[4],inactive
same,outcome,[5],inactive
same,outcome,[6],inactive
COc1ccc(Cl)cc1NC(=O)CCS(=O)(=O)c1cc2c(cc1C)NC(=O)CO2,outcome,[1],inactive
same,outcome,[2],inactive
same,"percent change from control (negative = decrease, positive = increase)",[3],-9.5% (active)
same,outcome,[4],inactive
same,outcome,[5],inactive
same,outcome,[6],inactive
CN(C)c1cc(N)c2ccccc2n1 (tested in a mixture with another compound),membrane potential signal change,[1],-230% (active)
same,outcome,[2],inactive
same,"percent change from control (negative = decrease, positive = increase)",[3],-40.5% (active)
same,inhibition,[4],82% (active)
same,inhibition,[5],69.5% (active)
same,outcome,[6],inactive
CN1CCN(c2nc(Nc3ccc(O)cc3)nc3ccccc23)CC1,membrane potential signal change,[1],-221% (active)
same,inhibition,[2],65.5% (active)
same,"percent change from control (negative = decrease, positive = increase)",[3],-38% (active)
same,inhibition,[4],71% (active)
same,inhibition,[5],67.5% (active)
same,outcome,[6],inactive
COc1ccc(C(=O)C2CCCN(Cc3cccn3-c3ccccn3)C2)c(C)c1 (stereo unspecified),outcome,[1],inactive
same,inhibition,[2],140% (active)
same,"percent change from control (negative = decrease, positive = increase)",[3],-17.5% (active)
same,inhibition,[4],99% (active)
same,inhibition,[5],107% (active)
same,outcome,[6],inactive
same,inhibition,[7],41.5% (active)
same,fluorescence ratio (Tl flux),[8],0.496
same,inhibition,[9],89% (active)
same,inhibition,[10],39.5% (active)
CC(=O)NC(CC(=O)O)C(=O)O (stereo unspecified),outcome,[11],inactive
same,outcome,[12],inactive
same,outcome,[13],inactive
same,outcome,[14],inactive
CN(C)c1ccc(/C=C2\NC(=S)N(Cc3ccccc3)C2=O)cc1,membrane potential signal change,[1],267% (active)
same,outcome,[2],inactive
same,"percent change from control (negative = decrease, positive = increase)",[3],126% (active)
same,outcome,[4],inactive
same,outcome,[5],inactive
same,outcome,[6],inactive
O=C(CN1CCCCCC1)NCCN1C(=O)S/C(=C\c2ccccc2Cl)C1=O,outcome,[1],inactive
same,outcome,[2],inactive
same,outcome,[3],inactive
same,inhibition,[4],36% (active)
same,outcome,[5],inactive
same,outcome,[6],inactive
CCCC(=O)Nc1ccc(C(=O)NCCCn2ccnc2)cc1,outcome,[1],inactive
same,outcome,[2],inactive
same,outcome,[3],inactive
same,outcome,[4],inactive
same,outcome,[5],inactive
same,outcome,[6],inactive
CC(=O)c1cc(NC(=O)c2ccccc2)c(=O)oc1/C=C/N(C)C,membrane potential signal change,[1],868% (active)
same,inhibition,[2],196% (active)
same,"percent change from control (negative = decrease, positive = increase)",[3],43% (active)
same,inhibition,[4],35.5% (active)
same,outcome,[5],inactive
same,outcome,[6],inactive
Cc1cccc(-[n+]2c(-c3cccc(Br)c3)[nH]c3nc4ccccc4nc32)c1,outcome,[1],inactive
same,outcome,[2],inactive
same,outcome,[3],inactive
same,inhibition,[4],51% (active)
same,outcome,[5],inactive
same,outcome,[6],inactive
O=[N+]([O-])c1ccccc1Nc1ccc(O)cc1,membrane potential signal change,[1],-186% (active)
same,outcome,[2],inactive
same,"percent change from control (negative = decrease, positive = increase)",[3],-32% (active)
same,inhibition,[4],61.5% (active)
same,outcome,[5],inactive
same,outcome,[6],inactive
CCN1CCN(c2ccc([N+](=O)[O-])cc2C(=O)c2ccc(Cl)cc2)CC1,membrane potential signal change,[1],150% (active)
same,outcome,[2],inactive
same,"percent change from control (negative = decrease, positive = increase)",[3],20.5% (active)
same,inhibition,[4],63.5% (active)
same,outcome,[5],inactive
same,outcome,[6],inactive
NC(=NCCCCCCN=C(N)/N=C(\N)Nc1ccc(Cl)cc1)/N=C(\N)Nc1ccc(Cl)cc1,activation,[11],240% (active) and 259% (active)
same,potentiation,[12],59.5% (active) and 91.5% (active)
same,potentiation,[13],183% (active) and 216% (active)
same,outcome,[14],inactive
O=c1cc(N2CCc3ccccc32)[nH]c(=O)n1Cc1ccc(F)cc1,outcome,[11],inactive
same,outcome,[12],inactive
same,outcome,[13],inactive
same,outcome,[14],inactive
CCCc1cc2c(=O)c(-c3ccccn3)c(C)oc2cc1O,outcome,[11],inactive
same,outcome,[12],inactive
same,outcome,[13],inactive
same,outcome,[14],inactive
